Test results as given in article PMC7862700, “An all-to-all approach to the identification of sequence-specific readers for epigenetic DNA modifications on cytosine”.

Legend:
Experiment in all cases: DAPPL (digital affinity profiling via proximity ligation, sequencing); 10 mM Tris-HCl pH 7.5, 50 mM NaCl, 1 mM DTT, 4% glycerol, room temperature, 30 min; GST-TFs on glutathione beads, 16-mer random dsDNA library, 0.1% formaldehyde crosslink after washing; high values mean tight binding
Settings in all cases: protein: recombinant; tags: N-terminal GST; dsDNA, one strand shown
ERF = biological target: T1, ERF (Homo sapiens, UniProt P50548 1-548)
T1 sequence: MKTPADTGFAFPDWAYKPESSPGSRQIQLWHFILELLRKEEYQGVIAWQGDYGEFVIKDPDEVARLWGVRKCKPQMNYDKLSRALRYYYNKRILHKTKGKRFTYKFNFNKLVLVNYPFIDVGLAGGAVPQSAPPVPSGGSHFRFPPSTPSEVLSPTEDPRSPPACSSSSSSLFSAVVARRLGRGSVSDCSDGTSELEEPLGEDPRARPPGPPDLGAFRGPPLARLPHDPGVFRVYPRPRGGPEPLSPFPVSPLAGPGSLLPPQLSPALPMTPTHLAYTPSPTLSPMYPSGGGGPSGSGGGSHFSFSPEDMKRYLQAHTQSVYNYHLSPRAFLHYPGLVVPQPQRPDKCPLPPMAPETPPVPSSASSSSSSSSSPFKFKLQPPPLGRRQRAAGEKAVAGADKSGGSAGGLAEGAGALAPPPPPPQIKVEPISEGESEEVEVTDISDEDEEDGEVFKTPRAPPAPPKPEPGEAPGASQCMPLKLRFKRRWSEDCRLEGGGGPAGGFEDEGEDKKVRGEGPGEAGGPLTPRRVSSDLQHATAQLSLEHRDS
Outline: (§1)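 After expression in yeast as GST fusions, human transcription factors were bound to glutathione beads, DNA-barcoded and mixed with a tag-only sample. The pools were incubated with 200 nmole of a 16-mer random double-stranded DNA library in Tris/NaCl/DTT/glycerol buffer (30 min, room temperature), washed and crosslinked with 0.1% formaldehyde. Proximity ligation with BsaI/T4 ligase ran for 1 h at 37 °C, before PCR amplification and sequencing on an Illumina NextSeq500. Binding signal is a hexamer's read frequency for a factor divided by its frequency for the tag-only sample.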

ETV3L = biological target: T2, ETV3L (Homo sapiens, UniProt Q6ZN32 1-361)
T2 sequence: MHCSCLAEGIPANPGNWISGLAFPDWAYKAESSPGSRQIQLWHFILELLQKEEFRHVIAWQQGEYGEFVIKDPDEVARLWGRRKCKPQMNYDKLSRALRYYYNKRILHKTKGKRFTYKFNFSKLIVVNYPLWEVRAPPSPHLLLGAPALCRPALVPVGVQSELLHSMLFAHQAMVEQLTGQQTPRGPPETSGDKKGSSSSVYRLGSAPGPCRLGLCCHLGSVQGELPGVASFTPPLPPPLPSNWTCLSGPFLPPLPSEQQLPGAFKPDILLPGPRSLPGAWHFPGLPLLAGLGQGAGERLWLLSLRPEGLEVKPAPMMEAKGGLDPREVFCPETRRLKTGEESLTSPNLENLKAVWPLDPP
Outline: as §1

ETS2 = biological target: T3, ETS2 (Homo sapiens, UniProt P15036 1-469)
T3 sequence: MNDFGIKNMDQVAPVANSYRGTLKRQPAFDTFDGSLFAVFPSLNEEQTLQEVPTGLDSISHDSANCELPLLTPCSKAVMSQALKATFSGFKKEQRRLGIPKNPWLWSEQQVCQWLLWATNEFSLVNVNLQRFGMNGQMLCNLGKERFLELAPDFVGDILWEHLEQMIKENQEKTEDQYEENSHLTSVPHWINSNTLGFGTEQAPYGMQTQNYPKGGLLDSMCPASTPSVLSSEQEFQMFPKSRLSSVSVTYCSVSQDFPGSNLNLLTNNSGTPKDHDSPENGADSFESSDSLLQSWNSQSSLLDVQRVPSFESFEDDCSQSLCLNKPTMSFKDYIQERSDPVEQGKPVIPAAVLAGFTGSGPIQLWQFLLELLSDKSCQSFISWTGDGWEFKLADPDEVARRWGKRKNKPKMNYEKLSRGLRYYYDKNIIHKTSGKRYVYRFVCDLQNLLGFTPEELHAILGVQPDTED
Outline: as §1

SPDEF = biological target: T4, SPDEF (Homo sapiens, UniProt O95238 1-335)
T4 sequence: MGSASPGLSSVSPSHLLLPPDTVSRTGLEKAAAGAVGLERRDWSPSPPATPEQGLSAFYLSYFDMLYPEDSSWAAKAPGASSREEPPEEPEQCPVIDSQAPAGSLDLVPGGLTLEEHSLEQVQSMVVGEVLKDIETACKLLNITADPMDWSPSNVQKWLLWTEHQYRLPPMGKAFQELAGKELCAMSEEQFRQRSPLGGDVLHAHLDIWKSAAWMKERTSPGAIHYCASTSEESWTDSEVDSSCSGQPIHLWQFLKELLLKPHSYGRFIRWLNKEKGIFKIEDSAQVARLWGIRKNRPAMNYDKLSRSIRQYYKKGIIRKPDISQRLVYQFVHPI
Outline: as §1

ETV7 = biological target: T5, ETV7 (Homo sapiens, UniProt Q9Y603 1-341)
T5 sequence: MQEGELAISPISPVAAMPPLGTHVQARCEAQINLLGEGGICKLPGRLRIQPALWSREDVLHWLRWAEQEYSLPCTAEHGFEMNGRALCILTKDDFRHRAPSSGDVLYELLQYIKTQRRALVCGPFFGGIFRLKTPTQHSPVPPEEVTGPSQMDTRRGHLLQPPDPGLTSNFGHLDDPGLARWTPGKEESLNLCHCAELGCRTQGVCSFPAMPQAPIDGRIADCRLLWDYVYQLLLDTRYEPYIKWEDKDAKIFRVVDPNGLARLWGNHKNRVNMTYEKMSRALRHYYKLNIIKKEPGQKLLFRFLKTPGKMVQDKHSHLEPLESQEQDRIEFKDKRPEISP
Outline: as §1

ELF5 = biological target: T6, ELF5 (Homo sapiens, UniProt Q9UKW6-2 1-255)
T6 sequence: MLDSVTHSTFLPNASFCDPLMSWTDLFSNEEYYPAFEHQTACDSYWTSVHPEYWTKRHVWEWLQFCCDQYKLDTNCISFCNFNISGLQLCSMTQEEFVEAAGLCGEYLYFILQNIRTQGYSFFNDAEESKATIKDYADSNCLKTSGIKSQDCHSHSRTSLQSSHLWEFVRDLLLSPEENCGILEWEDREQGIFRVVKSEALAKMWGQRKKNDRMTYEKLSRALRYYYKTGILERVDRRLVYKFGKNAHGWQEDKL
Outline: as §1

ETV3 = biological target: T7, ETV3 (Homo sapiens, UniProt P41162-2 1-143)
T7 sequence: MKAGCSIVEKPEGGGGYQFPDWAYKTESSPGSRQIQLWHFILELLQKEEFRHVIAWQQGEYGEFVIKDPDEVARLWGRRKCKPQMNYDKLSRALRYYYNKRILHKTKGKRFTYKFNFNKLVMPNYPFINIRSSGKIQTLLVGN
Outline: as §1

ETV6 = ETV6 (Homo sapiens, UniProt P41212 1-452)
Outline: as §1

ETV6, sequence (P41212 whole entry): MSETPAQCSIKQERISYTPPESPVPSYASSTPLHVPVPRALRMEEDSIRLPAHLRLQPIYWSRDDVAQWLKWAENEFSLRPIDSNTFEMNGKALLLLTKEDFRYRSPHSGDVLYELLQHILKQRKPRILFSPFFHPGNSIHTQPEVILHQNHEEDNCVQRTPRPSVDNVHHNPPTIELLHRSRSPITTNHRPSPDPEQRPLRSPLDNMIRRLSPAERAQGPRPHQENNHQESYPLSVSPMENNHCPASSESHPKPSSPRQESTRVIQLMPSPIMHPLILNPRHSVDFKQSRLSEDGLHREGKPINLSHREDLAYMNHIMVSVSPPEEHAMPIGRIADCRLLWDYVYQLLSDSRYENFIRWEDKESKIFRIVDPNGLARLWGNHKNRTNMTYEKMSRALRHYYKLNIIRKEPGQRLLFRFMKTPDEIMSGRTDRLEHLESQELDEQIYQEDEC

Sequence: ACGACT
- binding signal (ERF): 1.15 fold enrichment (6-mer frequency, TF over GST control)
- binding signal (ETV3L): 1.28 fold enrichment (6-mer frequency, TF over GST control)
- binding signal (ETS2): 1.28 fold enrichment (6-mer frequency, TF over GST control)
- binding signal (SPDEF): 1.19 fold enrichment (6-mer frequency, TF over GST control)
- binding signal (ETV7): 1.17 fold enrichment (6-mer frequency, TF over GST control)
- binding signal (ELF5): 1.23 fold enrichment (6-mer frequency, TF over GST control)
- binding signal (ETV3): 1.22 fold enrichment (6-mer frequency, TF over GST control)
- binding signal (ETV6): 1.17 fold enrichment (6-mer frequency, TF over GST control)

Sequence: ATTGTT
- binding signal (ERF): 1.65 fold enrichment (6-mer frequency, TF over GST control)
- binding signal (ETV3L): 1.55 fold enrichment (6-mer frequency, TF over GST control)
- binding signal (ETS2): 1.47 fold enrichment (6-mer frequency, TF over GST control)
- binding signal (SPDEF): 1.46 fold enrichment (6-mer frequency, TF over GST control)
- binding signal (ETV7): 1.47 fold enrichment (6-mer frequency, TF over GST control)
- binding signal (ELF5): 1.36 fold enrichment (6-mer frequency, TF over GST control)
- binding signal (ETV3): 1.56 fold enrichment (6-mer frequency, TF over GST control)
- binding signal (ETV6): 1.51 fold enrichment (6-mer frequency, TF over GST control)

Sequence: GCTCCA
- binding signal (ERF): 1.26 fold enrichment (6-mer frequency, TF over GST control)
- binding signal (ETV3L): 1.26 fold enrichment (6-mer frequency, TF over GST control)
- binding signal (ETS2): 1.21 fold enrichment (6-mer frequency, TF over GST control)
- binding signal (SPDEF): 1.19 fold enrichment (6-mer frequency, TF over GST control)
- binding signal (ETV7): 1.19 fold enrichment (6-mer frequency, TF over GST control)
- binding signal (ELF5): 1.09 fold enrichment (6-mer frequency, TF over GST control)
- binding signal (ETV3): 1.14 fold enrichment (6-mer frequency, TF over GST control)
- binding signal (ETV6): 1.1 fold enrichment (6-mer frequency, TF over GST control)

Sequence: TCTTCG
- binding signal (ERF): 1.45 fold enrichment (6-mer frequency, TF over GST control)
- binding signal (ETV3L): 1.48 fold enrichment (6-mer frequency, TF over GST control)
- binding signal (ETS2): 1.55 fold enrichment (6-mer frequency, TF over GST control)
- binding signal (SPDEF): 1.49 fold enrichment (6-mer frequency, TF over GST control)
- binding signal (ETV7): 1.46 fold enrichment (6-mer frequency, TF over GST control)
- binding signal (ELF5): 1.4 fold enrichment (6-mer frequency, TF over GST control)
- binding signal (ETV3): 1.49 fold enrichment (6-mer frequency, TF over GST control)
- binding signal (ETV6): 1.36 fold enrichment (6-mer frequency, TF over GST control)

Sequence: CGAATA
- binding signal (ERF): 1.19 fold enrichment (6-mer frequency, TF over GST control)
- binding signal (ETV3L): 1.2 fold enrichment (6-mer frequency, TF over GST control)
- binding signal (ETS2): 1.12 fold enrichment (6-mer frequency, TF over GST control)
- binding signal (SPDEF): 1.1 fold enrichment (6-mer frequency, TF over GST control)
- binding signal (ETV7): 1.18 fold enrichment (6-mer frequency, TF over GST control)
- binding signal (ELF5): 1.11 fold enrichment (6-mer frequency, TF over GST control)
- binding signal (ETV3): 1.21 fold enrichment (6-mer frequency, TF over GST control)
- binding signal (ETV6): 1.18 fold enrichment (6-mer frequency, TF over GST control)

Sequence: GCTTGC
- binding signal (ERF): 1.24 fold enrichment (6-mer frequency, TF over GST control)
- binding signal (ETV3L): 1.29 fold enrichment (6-mer frequency, TF over GST control)
- binding signal (ETS2): 1.24 fold enrichment (6-mer frequency, TF over GST control)
- binding signal (SPDEF): 1.22 fold enrichment (6-mer frequency, TF over GST control)
- binding signal (ETV7): 1.21 fold enrichment (6-mer frequency, TF over GST control)
- binding signal (ELF5): 1.03 fold enrichment (6-mer frequency, TF over GST control)
- binding signal (ETV3): 1.19 fold enrichment (6-mer frequency, TF over GST control)
- binding signal (ETV6): 1.15 fold enrichment (6-mer frequency, TF over GST control)

Sequence: TTCAAT
- binding signal (ERF): 1.32 fold enrichment (6-mer frequency, TF over GST control)
- binding signal (ETV3L): 1.47 fold enrichment (6-mer frequency, TF over GST control)
- binding signal (ETS2): 1.42 fold enrichment (6-mer frequency, TF over GST control)
- binding signal (SPDEF): 1.32 fold enrichment (6-mer frequency, TF over GST control)
- binding signal (ETV7): 1.3 fold enrichment (6-mer frequency, TF over GST control)
- binding signal (ELF5): 1.26 fold enrichment (6-mer frequency, TF over GST control)
- binding signal (ETV3): 1.37 fold enrichment (6-mer frequency, TF over GST control)
- binding signal (ETV6): 1.35 fold enrichment (6-mer frequency, TF over GST control)
